Records with an inconclusive call do not appear. The source made the active and inactive calls.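 Rule for the calls, unless noted: active = inhibition above the screen-wide mean plus 3 SD, about 51%; inactive = the rest.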

Experiment [1] in a line: rapamycin-like changes in RPL19A-GFP expression – cell-based, S. cerevisiae, multiplex flow cytometry, primary screen (AID 1862; in the data active = percent of DMSO control GFP below about 86%;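 note: lower values mimic rapamycin by blocking the RPL19A rise seen in DMSO cells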). Particulars: S. cerevisiae RPL19A-GFP strain, flow cytometry fluorescence, 3 h; at 10 µM; stronger effect = lower value.
The nature of experiment [2]: TOR pathway GLN3 branch reporter MEP2-GFP changes – S. cerevisiae, multiplex flow cytometry, primary screen (AID 1867;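 active = GFP response, as percent of the DMSO control, above the screen-wide mean plus 3 SD, about 139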;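 note: median GFP channel fluorescence of barcode-gated MEP2-GFP cells measured by flow cytometry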). To be noted: S. cerevisiae MEP2-GFP strain, 3 h, at 10 µM, stronger effect = higher value, 100% means same as DMSO wells.
The nature of experiment [3]: TOR pathway RTG branch CIT2 reporter changes – S. cerevisiae, GFP fusion, multiplex flow cytometry, primary screen (AID 1870;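 active = percent response above a set limit, the screen-wide mean plus 3 SD, cut at about 130% in these data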;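 note: barcoded CIT2-GFP strain pooled with four other GFP strains with rapamycin as positive control; median GFP fluorescence per well over plate mean of DMSO wells so 100% = DMSO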). To be noted: S. cerevisiae CIT2-GFP expression, 3 h, at 10 µM, stronger effect = higher value.
A short description of experiment [4]: TOR pathway LAP4-GFP level changes – S. cerevisiae, multiplex flow cytometry, primary screen (AID 1873;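 active = GFP signal, as percent of the solvent control, above the screen mean plus 3 SD, about 149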). To be noted: S. cerevisiae LAP4-GFP expression, 3 h, at 10 µM, stronger effect = higher value.
Experiment [5] is described as follows: yeast AGP1-GFP level changes, GLN3 branch – cell-based, multiplex flow cytometry, S. cerevisiae, primary screen (AID 1887;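 active = GFP signal above the screen-wide mean plus 3 SD, that is over about 124.5% of the solvent control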;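 note: AGP1-GFP fusion strain of S. cerevisiae within a five-strain barcoded multiplex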). To be noted: 3 h, at 10 µM, stronger effect = higher value.
The nature of experiment [6]: reduced mouse 2C T cell binding to pMHC/ICAM-1 vesicles – MLPCN validation set, flow cytometry, LFA-1/ICAM-1 modulator project, pilot screen (AID 2523;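 active = response below a set limit, under 55% cells CD8-positive and vesicle-bound, and CD8 cells' 90th-percentile brightness under 279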;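 for vesicle binding response: mean PE anti-B7-1 fluorescence of CD8+ cells relative to row control; 100% = QL9-loaded vesicles with DMSO vehicle in the same plate row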). To be noted: 2C mouse CD8+ T cells, at 7 µM, stronger effect = lower value; double positive events: measured here: CD8+/vesicle+ event percentage.
Experiment [7] has as its target Integrin beta-1 (Homo sapiens) + Integrin alpha-4 (Homo sapiens) (UniProt P13612+P05556). As to the kind of experiment: alpha4beta1 integrin LIBS antibody binding reduction – U937 cells, HUTS-21 mAb, flow cytometry, validation set, VLA-4 allosteric modulator project, pilot screen (AID 2674;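 active = inhibition above 50%, about 3 SD of the validation set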;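 note: antibody binding induced by the VLA-4 ligand LDV present at three times its Kd; 0% = LDV ligand with antibody and no compound and 100% = antibody without LDV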). Particulars: HUTS-21 LIBS mAb binding, at 6.7 µM, stronger effect = higher value, binding induced by LDV ligand.

Experiment [8] in a line: calorie-restriction mimetic ROS inhibitors, yeast – validation compound set, pilot screen (AID 2706;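 active = superoxide response below 65% of plate, a cut near 3 SD across the whole screen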;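 note: yeast exposed to compound for one week at 30 degrees C before staining; 100% = mean of all compound wells on the same plate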). Particulars: S. cerevisiae aging, superoxide DHE fluorescence; at 10 µM, stronger effect = lower value.
For experiment [9], the target named is Beta-adrenergic receptor kinase 1 (Homo sapiens) (UniProt P25098). The experiment is described as follows: GRK2 binders displacing RNA aptamer, biochemical, validation, human GRK2, bead flow cytometry (AID 488806;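 active = aptamer binding inhibition above 30%, about 3 SD of noise from non-fluorescent compounds; inactive = inhibition at or below 30%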). Particulars: bead-bound GRK2, FAM-aptamer displacement, at 10 µM, stronger effect = higher value.
Chain of Beta-adrenergic receptor kinase 1 (Homo sapiens) (P25098 whole entry, looked up): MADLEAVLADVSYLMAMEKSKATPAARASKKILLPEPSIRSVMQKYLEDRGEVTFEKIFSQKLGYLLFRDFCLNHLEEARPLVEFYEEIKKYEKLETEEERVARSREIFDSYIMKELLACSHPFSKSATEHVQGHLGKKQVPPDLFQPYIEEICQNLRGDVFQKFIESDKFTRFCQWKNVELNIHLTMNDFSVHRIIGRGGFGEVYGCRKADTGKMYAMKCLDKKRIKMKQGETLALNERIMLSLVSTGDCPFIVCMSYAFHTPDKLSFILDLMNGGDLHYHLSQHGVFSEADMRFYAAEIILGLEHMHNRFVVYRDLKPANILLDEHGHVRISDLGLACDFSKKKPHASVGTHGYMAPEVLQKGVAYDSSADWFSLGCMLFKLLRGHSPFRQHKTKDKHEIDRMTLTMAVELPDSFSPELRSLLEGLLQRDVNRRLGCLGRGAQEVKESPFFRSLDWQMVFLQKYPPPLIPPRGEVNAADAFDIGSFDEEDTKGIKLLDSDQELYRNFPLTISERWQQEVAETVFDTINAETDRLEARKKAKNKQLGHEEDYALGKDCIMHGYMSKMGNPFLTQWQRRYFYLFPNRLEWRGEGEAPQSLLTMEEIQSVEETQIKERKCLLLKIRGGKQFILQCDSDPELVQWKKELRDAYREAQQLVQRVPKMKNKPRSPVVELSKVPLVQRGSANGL
Experiment [10] addresses AP-2 complex subunit beta (Homo sapiens) (UniProt P63010). The experiment is described as follows: beta-arrestin/AP2 interaction blockers – biochemical, validation set, GST-AP2 beads, flow cytometry, pilot screen (AID 504541;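 active = inhibition above 54%, about 3 SD of non-fluorescent compounds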;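 note: AP2 carries R879A mutation and is captured from E. coli lysate; bead-bound FITC arrestin peptide fluorescence measuring arrestin peptide binding to AP2; 0% = DMSO wells and 100% = excess unlabeled arrestin peptide control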). To be noted: FITC arrestin peptide, at 10 µM, stronger effect = higher value, AP2 beta2 appendage fragment, R879A mutant.
Experiment [11] in a line: cytosolic pH regulators acting via V-ATPase – S. cerevisiae, pHLuorin, HTS validation (AID 504600; in the data active = response above about 15%;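 note: plate controls were DMSO for no effect and reference compound for full effect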). To be noted: V-ATPase proton transport, at 10 µM, stronger effect = higher value.
Experiment [12] has as its system anti-desmoglein-3 scFv antibody binding to human DSG3. As to the kind of experiment: blockers of pathogenic pemphigus antibody–desmoglein-3 binding – biochemical, validation compound set, bead-based, flow cytometry, pilot screen (AID 588368;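 active = binding below the plate cutoff, the plate median minus 3 SD, with a reading above zero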;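 note: signal is the median channel fluorescence of bead-bound GFP antibody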). Particulars: Protein G beads, DSG3-Fc, scFv-GFP binding, at 10 µM, stronger effect = lower value.
Experiment [13] in a line: Nile Red efflux blockade in pump-expressing yeast – validation compound set, multiplex, phenotypic, pilot screen (AID 588506;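 active = efflux inhibition above 0.42, the validation set average plus 4 SD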;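 note: Nile Red retained in cells so higher fluorescence means more efflux inhibition; 0 = negative control wells and 1 = enniatin B 25 µM full block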). To be noted: S. cerevisiae pump-expressing triplex, Nile Red efflux flow cytometry; at 10 µM; stronger effect = higher value; the pumps come from Candida albicans.
The target in experiment [14] is ATP-binding cassette sub-family B member 6 (Homo sapiens) (UniProt Q9NP58). The experiment is described as follows: blockers of ABCB6-driven porphyrin uptake – K562-ABCB6 cells, flow cytometry, validation set, pilot screen (AID 588550).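 Note: 0% = DMSO wells and 100% = benzethonium chloride 70 µM positive control.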 To be noted: K562-ABCB6 porphyrin accumulation, 1 h, at 10 µM, stronger effect = higher value.
Chain of ATP-binding cassette sub-family B member 6 (Homo sapiens) (Q9NP58 whole entry, looked up): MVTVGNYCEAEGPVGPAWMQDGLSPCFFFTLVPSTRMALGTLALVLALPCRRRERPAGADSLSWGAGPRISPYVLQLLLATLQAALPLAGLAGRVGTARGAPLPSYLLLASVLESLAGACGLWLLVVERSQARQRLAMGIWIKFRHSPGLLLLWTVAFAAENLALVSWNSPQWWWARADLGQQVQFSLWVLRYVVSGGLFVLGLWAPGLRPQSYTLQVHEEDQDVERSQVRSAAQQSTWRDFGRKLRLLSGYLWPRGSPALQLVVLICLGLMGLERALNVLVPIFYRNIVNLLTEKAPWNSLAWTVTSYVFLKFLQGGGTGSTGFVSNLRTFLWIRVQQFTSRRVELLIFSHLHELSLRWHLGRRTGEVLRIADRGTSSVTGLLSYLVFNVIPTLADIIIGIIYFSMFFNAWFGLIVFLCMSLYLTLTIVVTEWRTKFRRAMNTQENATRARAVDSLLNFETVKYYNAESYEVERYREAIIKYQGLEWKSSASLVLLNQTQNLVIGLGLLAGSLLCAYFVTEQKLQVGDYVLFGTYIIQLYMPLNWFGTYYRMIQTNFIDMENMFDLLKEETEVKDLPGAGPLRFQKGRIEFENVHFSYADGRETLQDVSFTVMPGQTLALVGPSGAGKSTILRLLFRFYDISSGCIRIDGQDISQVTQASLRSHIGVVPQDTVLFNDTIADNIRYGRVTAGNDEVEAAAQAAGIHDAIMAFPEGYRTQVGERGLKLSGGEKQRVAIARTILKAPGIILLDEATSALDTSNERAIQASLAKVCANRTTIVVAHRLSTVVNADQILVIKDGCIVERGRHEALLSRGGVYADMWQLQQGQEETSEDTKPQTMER
Experiment [15] is described as follows: AML differentiation inducers, ER-HoxA9 marrow cells – cell-based, GFP/MAC1 double positive, flow cytometry, validation set, primary screen (AID 588685;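 active = differentiation response of at least 50%, scaled between solvent and reference control, from cells with both markers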;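 note: compound exposure lasts four days before antibody staining and flow analysis; 0% = DMSO wells and 100% = 5 µM fulvestrant positive control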). To be noted: stronger effect = higher value, normalized: vehicle 0, fulvestrant 100.
Experiment [16] addresses Beta-2 adrenergic receptor (Homo sapiens) (UniProt P07550). As to the kind of experiment: agonist-induced loss of surface beta2AR – cell-based, FAP fluorogen, flow cytometry, validation set, pilot screen (AID 504459;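 active = percent response above 42, roughly 3 SD of non-fluorescent test compounds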;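 note: agonist-driven loss of surface beta2AR via internalization measured by FAP dye flow cytometry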). Particulars: Am2.2-beta2AR cells, at 10 µM, stronger effect = higher value.

Chain of AP-2 complex subunit beta (Homo sapiens) (P63010 whole entry, looked up, the tested form may be a part, one chain of several): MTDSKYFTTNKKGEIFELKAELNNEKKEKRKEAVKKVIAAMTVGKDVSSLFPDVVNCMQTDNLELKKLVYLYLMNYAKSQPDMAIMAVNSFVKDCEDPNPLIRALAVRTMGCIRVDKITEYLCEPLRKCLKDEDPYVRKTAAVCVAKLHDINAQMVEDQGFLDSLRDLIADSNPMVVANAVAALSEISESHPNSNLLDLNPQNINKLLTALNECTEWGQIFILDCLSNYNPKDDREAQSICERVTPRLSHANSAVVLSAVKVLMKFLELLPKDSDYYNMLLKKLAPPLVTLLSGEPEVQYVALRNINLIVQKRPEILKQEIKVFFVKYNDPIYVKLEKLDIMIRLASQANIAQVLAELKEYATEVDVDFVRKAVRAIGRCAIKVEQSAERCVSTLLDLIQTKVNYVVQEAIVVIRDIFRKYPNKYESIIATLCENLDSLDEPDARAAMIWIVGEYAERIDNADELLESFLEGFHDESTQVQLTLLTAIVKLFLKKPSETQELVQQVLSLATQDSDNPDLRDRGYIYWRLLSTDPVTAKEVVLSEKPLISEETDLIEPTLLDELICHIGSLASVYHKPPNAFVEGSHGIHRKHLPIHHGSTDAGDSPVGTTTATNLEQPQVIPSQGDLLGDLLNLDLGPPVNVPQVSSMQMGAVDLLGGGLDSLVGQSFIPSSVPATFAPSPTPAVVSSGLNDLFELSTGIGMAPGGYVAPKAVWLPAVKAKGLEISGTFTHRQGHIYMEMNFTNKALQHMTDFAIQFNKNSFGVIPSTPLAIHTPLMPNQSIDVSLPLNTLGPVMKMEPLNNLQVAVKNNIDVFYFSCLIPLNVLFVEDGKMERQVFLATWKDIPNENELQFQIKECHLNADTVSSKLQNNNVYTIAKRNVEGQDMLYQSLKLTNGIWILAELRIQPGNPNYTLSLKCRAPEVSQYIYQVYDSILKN
Chain of Integrin beta-1 (Homo sapiens) + Integrin alpha-4 (Homo sapiens) (P05556 whole entry, looked up): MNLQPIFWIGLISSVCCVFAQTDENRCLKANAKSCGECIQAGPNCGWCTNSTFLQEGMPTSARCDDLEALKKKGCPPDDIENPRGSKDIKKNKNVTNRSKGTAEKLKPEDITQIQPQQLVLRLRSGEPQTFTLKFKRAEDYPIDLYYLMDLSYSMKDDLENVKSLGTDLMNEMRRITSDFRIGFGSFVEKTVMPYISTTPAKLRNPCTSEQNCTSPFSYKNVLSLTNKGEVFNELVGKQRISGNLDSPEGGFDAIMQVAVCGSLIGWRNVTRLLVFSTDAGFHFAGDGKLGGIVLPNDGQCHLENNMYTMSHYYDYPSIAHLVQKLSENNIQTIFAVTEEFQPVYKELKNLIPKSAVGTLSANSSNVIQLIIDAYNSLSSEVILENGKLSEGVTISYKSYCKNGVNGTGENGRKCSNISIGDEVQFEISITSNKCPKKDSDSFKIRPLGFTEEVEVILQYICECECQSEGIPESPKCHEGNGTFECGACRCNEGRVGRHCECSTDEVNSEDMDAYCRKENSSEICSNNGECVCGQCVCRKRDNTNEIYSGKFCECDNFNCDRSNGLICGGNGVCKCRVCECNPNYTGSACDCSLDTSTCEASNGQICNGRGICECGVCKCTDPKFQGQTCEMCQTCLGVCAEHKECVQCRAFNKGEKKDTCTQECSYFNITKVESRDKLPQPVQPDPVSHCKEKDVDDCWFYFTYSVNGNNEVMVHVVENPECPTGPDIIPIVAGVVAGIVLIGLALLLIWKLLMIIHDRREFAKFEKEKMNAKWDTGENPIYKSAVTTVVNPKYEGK
Chain of Integrin beta-1 (Homo sapiens) + Integrin alpha-4 (Homo sapiens) (P13612 whole entry, looked up): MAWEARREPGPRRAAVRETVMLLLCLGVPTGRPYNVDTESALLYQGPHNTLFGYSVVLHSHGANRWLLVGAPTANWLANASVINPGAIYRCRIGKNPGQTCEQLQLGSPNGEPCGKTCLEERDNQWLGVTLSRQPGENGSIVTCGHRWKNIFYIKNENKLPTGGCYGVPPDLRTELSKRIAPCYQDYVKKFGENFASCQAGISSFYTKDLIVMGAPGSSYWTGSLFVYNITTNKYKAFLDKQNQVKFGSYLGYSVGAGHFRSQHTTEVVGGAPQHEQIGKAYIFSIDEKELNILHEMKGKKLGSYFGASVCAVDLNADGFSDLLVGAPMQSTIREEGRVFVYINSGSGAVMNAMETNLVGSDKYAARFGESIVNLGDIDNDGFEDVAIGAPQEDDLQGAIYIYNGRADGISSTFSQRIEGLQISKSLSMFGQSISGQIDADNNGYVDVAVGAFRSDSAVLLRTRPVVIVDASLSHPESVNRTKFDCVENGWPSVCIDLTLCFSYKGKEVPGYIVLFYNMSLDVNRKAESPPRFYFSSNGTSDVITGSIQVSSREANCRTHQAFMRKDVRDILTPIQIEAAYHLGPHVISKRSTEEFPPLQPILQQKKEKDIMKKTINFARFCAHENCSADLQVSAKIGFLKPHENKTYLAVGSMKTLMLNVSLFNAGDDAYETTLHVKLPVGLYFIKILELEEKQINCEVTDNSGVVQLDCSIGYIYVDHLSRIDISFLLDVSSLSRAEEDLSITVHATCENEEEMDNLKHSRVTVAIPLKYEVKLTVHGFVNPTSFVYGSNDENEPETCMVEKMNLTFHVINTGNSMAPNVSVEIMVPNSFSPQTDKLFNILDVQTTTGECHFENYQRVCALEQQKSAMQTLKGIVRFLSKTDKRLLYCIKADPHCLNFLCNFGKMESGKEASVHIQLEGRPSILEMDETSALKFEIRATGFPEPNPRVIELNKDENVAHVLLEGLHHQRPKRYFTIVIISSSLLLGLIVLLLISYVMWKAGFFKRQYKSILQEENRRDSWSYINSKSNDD
Chain of Beta-2 adrenergic receptor (Homo sapiens) (P07550 whole entry, looked up): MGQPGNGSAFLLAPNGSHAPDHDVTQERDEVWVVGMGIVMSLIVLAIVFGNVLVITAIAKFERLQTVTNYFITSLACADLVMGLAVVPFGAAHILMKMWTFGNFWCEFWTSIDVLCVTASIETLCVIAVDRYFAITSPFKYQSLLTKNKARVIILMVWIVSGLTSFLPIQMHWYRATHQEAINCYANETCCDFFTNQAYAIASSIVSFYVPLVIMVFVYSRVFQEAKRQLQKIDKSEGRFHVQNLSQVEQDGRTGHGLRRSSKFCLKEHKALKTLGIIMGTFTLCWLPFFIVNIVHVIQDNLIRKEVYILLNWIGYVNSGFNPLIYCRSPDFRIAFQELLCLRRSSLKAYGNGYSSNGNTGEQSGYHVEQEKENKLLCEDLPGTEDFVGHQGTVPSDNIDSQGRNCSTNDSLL

As to `CC(C)NC(=O)C1(c2ccccc2)CCOCC1`, the percent of DMSO control GFP in experiment [1] is 100% (inactive). Besides, the GFP response vs DMSO in [2] is 95.9% (inactive); in experiment [4], 99.4% (inactive). Further, the percent response of DMSO control in [3] was 104% (inactive). Besides, in [5], the GFP response, % of DMSO is 99.3% (inactive). In addition, the double positive events in experiment [6] came out at 62.2%. Further, the vesicle binding response in [6] was 191% (inactive). In addition, the inhibition in [7] was -51.5% (inactive); in experiment [10] it was 3.27% (inactive); in [14], 4% (inactive). Further, in [8], the superoxide response (% of plate) was 99.3% (inactive). In [9], the aptamer binding inhibition was 4% (inactive). Also, in experiment [11], the response was 0.02% (inactive). Moreover, in [12], the binding (% of control) is 98.2% (inactive). Further, the efflux inhibition (fraction of control) in experiment [13] was -0.01 (inactive). In experiment [15], the differentiation response was -0.2% (inactive).
In the case of `CN(C)c1ccc(O)c2c1CC1CC3[C@@H](N(C)C)C(=O)C(C(N)=O)=C(O)[C@]3(O)C(=O)C1=C2O` (stereo not given in full), in experiment [1], the percent of DMSO control GFP is 100% (inactive). In addition, the GFP response vs DMSO is 101% (inactive) in experiment [2] and 93.7% (inactive) in experiment [4]. The percent response of DMSO control in experiment [3] was 97.6% (inactive). Besides, the GFP response, % of DMSO in [5] is 93% (inactive). This compound yielded a double positive events in experiment [6] of 63%. Besides, in experiment [6], the vesicle binding response is 162% (inactive). Also, the inhibition in experiment [7] was 4.27% (inactive); in experiment [10], 6.63% (inactive); in experiment [14] it was 6% (inactive). For the same compound, in experiment [8], the superoxide response (% of plate) is 99.5% (inactive). Further, the aptamer binding inhibition in [9] was 29% (inactive). For the same compound, the response in [16] is 1.7% (inactive); in experiment [11], -2.16% (inactive). The binding (% of control) in [12] is 93.6% (inactive). Further, the differentiation response in [15] is -3.11% (inactive).
`Cc1ccccc1C(OCCN(C)C)c1ccccc1` (stereo not given): the percent of DMSO control GFP in experiment [1] is 101% (inactive). For the same compound, the figures for the GFP response vs DMSO in [2] and in experiment [4] were 98.9% (inactive) and 85.3% (inactive), respectively. For the same compound, the percent response of DMSO control in [3] was 102% (inactive). In experiment [5], the GFP response, % of DMSO was 94.6% (inactive). The double positive events in experiment [6] came out at 51.2%. Also, the vesicle binding response in experiment [6] was 111% (inactive). Moreover, the inhibition in [7] is 10.9% (inactive); in experiment [10], -8.71% (inactive); in experiment [14] it was 4% (inactive). For the same compound, in experiment [8], the superoxide response (% of plate) is 106% (inactive). In [9], the aptamer binding inhibition is 1% (inactive). Moreover, the response in [11] was 9.28% (inactive). In addition, the binding (% of control) in [12] was 98.7% (inactive). Further, in experiment [13], the efflux inhibition (fraction of control) is 0.03 (inactive). Also, the differentiation response in experiment [15] was -22.8% (inactive).
For `CC(C)CN1CC(C(=O)O)CC1=O` (stereo not given), in experiment [1], the percent of DMSO control GFP is 96.1% (inactive). Further, the GFP response vs DMSO in experiment [2] is 101% (inactive); in experiment [4], 104% (inactive). The percent response of DMSO control in experiment [3] was 96% (inactive). Besides, the GFP response, % of DMSO in experiment [5] is 102% (inactive). Besides, in experiment [6], the double positive events came out at 56%. Also, the vesicle binding response in experiment [6] is 66.5% (inactive). For the same compound, the inhibition in experiment [7] was 1.12% (inactive); in [14] it was 4% (inactive). Further, the superoxide response (% of plate) in experiment [8] was 102% (inactive). Further, the aptamer binding inhibition in experiment [9] is 0% (inactive). The response in experiment [16] was -5.23% (inactive); in experiment [11], -1.05% (inactive). Also, the binding (% of control) in [12] is 104% (inactive). Moreover, the efflux inhibition (fraction of control) in experiment [13] is -0.57 (inactive). Further, the differentiation response in [15] is 5.73% (inactive).
Take `CC[n+]1c(C)sc2cc(C)ccc21`: in experiment [1], the percent of DMSO control GFP was 96.4% (inactive). Further, the GFP response vs DMSO was 103% (inactive) in experiment [2] and 116% (inactive) in [4]. In addition, the percent response of DMSO control in [3] was 87.1% (inactive). Moreover, the GFP response, % of DMSO in experiment [5] is 95.4% (inactive). In experiment [6], the double positive events was determined as 50%. Further, the vesicle binding response in [6] was 138% (inactive). For the same compound, the values for the inhibition in experiment [7], in experiment [10] and in [14] were -11.4% (inactive), -14% (inactive) and 15% (inactive), respectively. For the same compound, in [8], the superoxide response (% of plate) was 106% (inactive). The aptamer binding inhibition in experiment [9] was 6% (inactive). Also, the response in [11] is -1.58% (inactive). Besides, the binding (% of control) in experiment [12] is 102% (inactive). For the same compound, in experiment [13], the efflux inhibition (fraction of control) is 0.44 (active). Besides, in experiment [15], the differentiation response was -13.1% (inactive).
